Data: PubChem BioAssay AID1159580 (chemical genetic matrix, 2015)
“And” between values parts separate entries of the source, which are not always exact repeats. Equal values may be shown once. The campaign covered roughly 5,500 compounds. About 2,000 (36%) were called active. Not shown: some 18% with an inconclusive outcome. Rule as the data show it: active = normalized growth mostly below about 0.91 (no sharp cut-off); inconclusive = no clear call, values can overlap the other calls; inactive = mostly above about 0.92. This is one part of the list.

Assay: chemical genetic growth profiling, strain panel (AID 1159580);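 also: tested at 20 µM; growth read once vehicle control cultures reached saturation at 30 °C; 1 = growth at the plate median or of vehicle wells; lower values mean less growth of the strain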
Details: S. cerevisiae deletion strains, growth OD

Measured: normalized growth

N[C@@H](Cc1ccc(N(CCCl)CCCl)cc1)C(=O)O
inactive: locus YAL013W, strain DEP1, active compounds read low 0.988 | locus YAL021C, strain ccr4, active compounds read low 0.985 | locus YAL026C, strain drs2, active compounds read low 0.997 | locus YAL030W, strain snc1, active compounds read low 0.991 | locus YBL061C, strain skt5, active compounds read low 0.987 | locus YBR009C, strain hhf1, active compounds read low 0.985 | locus YBR021W, strain FUR4, active compounds read low 1.05 | locus YBR023C, strain chs3, active compounds read low 0.978 | locus YBR171W, strain sec66, active compounds read low 0.98 | locus YBR229C, strain ROT2, active compounds read low 0.947 | locus YBR231C, strain swc5, active compounds read low 0.994 | locus YBR279W, strain paf1, active compounds read low 0.988 | locus YCL011C, strain gbp2, active compounds read low 0.971 | locus YCL016C, strain dcc1, active compounds read low 0.968 | locus YCL029C, strain bik1, active compounds read low 0.972 | locus YCL061C, strain MRC1, active compounds read low 0.972 | locus YCL069W, strain vba3, active compounds read low 0.984 | locus YCR088W, strain abp1, active compounds read low 0.986 | locus YDL005C, strain med2, active compounds read low 0.995 | locus YDL035C, strain GPR1, active compounds read low 0.986 | locus YDL040C, strain nat1, active compounds read low 0.985 | locus YDL074C, strain BRE1, active compounds read low 0.977 | locus YDL101C, strain DUN1, active compounds read low 0.972 | locus YDL134C, strain PPH21, active compounds read low 0.987 | locus YDL192W, strain arf1, active compounds read low 0.973 | locus YDR001C, strain nth1, active compounds read low 0.978 | locus YDR069C, strain doa4, active compounds read low 0.996 | locus YDR101C, strain arx1, active compounds read low 0.983 | locus YDR137W, strain rgp1, active compounds read low 0.964 | locus YDR150W, strain NUM1, active compounds read low 0.974 | locus YDR159W, strain sac3, active compounds read low 1.01 | locus YDR162C, strain NBP2, active compounds read low 0.974 | locus YDR195W, strain ref2 0.975 | locus YDR297W, strain sur2, active compounds read low 0.998 | locus YDR318W, strain mcm21, active compounds read low 0.984 | locus YDR334W, strain swr1, active compounds read low 0.966 | locus YDR335W, strain msn5, active compounds read low 0.995 | locus YDR388W, active compounds read low 0.984 | locus YDR392W, strain spt3, active compounds read low 0.879 | locus YDR502C, strain sam2, active compounds read low 0.971 | locus YEL003W, strain gim4, active compounds read low 0.996 | locus YEL037C, strain rad23, active compounds read low 0.973 | locus YEL061C, strain CIN8 (second series), active compounds read low 0.978 | locus YEL061C, strain CIN8, active compounds read low 0.982 | locus YER015W, strain faa2, active compounds read low 0.995 | locus YER016W, strain bim1, active compounds read low 1 | locus YER110C, active compounds read low 0.977 | locus YER111C, strain swi4, active compounds read low 0.967 | locus YER155C, strain BEM2 (second series), active compounds read low 0.991 | locus YER155C, strain BEM2, active compounds read low 0.979 | locus YER167W, strain BCK2, active compounds read low 0.982 | locus YFR010W, strain ubp6, active compounds read low 0.985 | locus YGL078C, strain dbp3, active compounds read low 0.986 | locus YGL086W, strain mad1, active compounds read low 0.983 | locus YGL167C, strain pmr1, active compounds read low 0.987 | locus YGL173C, strain kem1, active compounds read low 0.994 | locus YGL227W, strain vid30, active compounds read low 0.995 | locus YGL240W, strain doc1, active compounds read low 1.02 | locus YGL248W, strain PDE1, active compounds read low 0.972 | locus YGL253W, strain hxk2, active compounds read low 0.982 | locus YGR078C, strain PAC10, active compounds read low 0.986 | locus YGR135W, strain pre9, active compounds read low 0.962 | locus YGR229C, strain SMI1, active compounds read low 0.974 | locus YGR252W, strain gcn5, active compounds read low 1.02 | locus YHR013C, strain ard1, active compounds read low 0.932 | locus YHR027C, strain rpn1, active compounds read low 0.983 | locus YHR030C, strain SLT2, active compounds read low 0.989 and 1.02 | locus YHR079C, strain IRE1 (second series), active compounds read low 0.982 | locus YHR079C, strain IRE1, active compounds read low 1.03 | locus YHR094C, strain hxt1, active compounds read low 0.971 | locus YHR129C, strain ARP1, active compounds read low 0.998 | locus YHR142W, strain chs7, active compounds read low 0.941 | locus YHR200W, strain rpn10, active compounds read low 0.97 | locus YIL066C, strain RNR3, active compounds read low 0.983 | locus YIL073C, strain SPO22, active compounds read low 0.963 | locus YIL125W, strain kgd1, active compounds read low 0.979 | locus YIR030C, strain dcg1, active compounds read low 0.981 | locus YJL092W, strain hpr5, active compounds read low 0.979 | locus YJL095W, strain BCK1 (second series), active compounds read low 0.984 | locus YJL095W, strain BCK1, active compounds read low 1 and 1.02 | locus YJL115W, strain asf1, active compounds read low 0.981 | locus YJL129C, strain trk1, active compounds read low 0.969 | locus YJL134W, strain LCB3, active compounds read low 0.981 | locus YJL154C, strain vps35, active compounds read low 0.978 | locus YJL164C, strain tpk1, active compounds read low 0.949 | locus YJL166W, strain qcr8, active compounds read low 0.952 | locus YJL168C, strain set2, active compounds read low 0.981 | locus YJL187C, strain SWE1 (second series), active compounds read low 0.98 | locus YJL187C, strain SWE1, active compounds read low 0.984 | locus YJR043C, strain POL32, active compounds read low 0.989 | locus YJR066W, strain TOR1, active compounds read low 0.959
